# Screen size: about 320,000 compounds; about 2,100 (0.66%) were called active. About 53% were inconclusive and are not listed. This is one part of a sample in which actives are shown more often than they occur. The call rests on the fitted dose curve; in most records, active means well fitted inhibition curve with a large enough effect in the signal ratio, with a control signal flat (not every such curve was filed as active); inconclusive means small, poorly fitted or top-dose-only effect, or effect the other way, or a change in a side signal; inactive means flat fitted curve, though single readings scatter; the % refers to the signal ratio.
# Assay: qHTS Assay for Lipid Storage Modulators in Drosophila S3 Cells;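 on cell number change: cells counted by Cell Tracker Red CMTPX staining in the red channel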; on lipid storage change, negative = inhibition: on the % scale 0 is the no-effect control and ±100 the full control effect
# Conditions: BODIPY lipid droplet fluorescence, 18-24 h, cells fed with added oleic acid; cell number change: measured here: cell count max response; series mostly up to 46.1 µM; lipid storage change, negative = inhibition: at the top concentration
# How it was run: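 Laser-scanning cytometry quantifies lipid droplet accumulation (500–530 nm total intensity; droplet/cell object ratio) in oleic acid-fed (400 uM added) Drosophila S3 cells treated with a concentration series. 20 uM Triacsin C defined 100% inhibition.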
# Potency means the concentration at half of the fitted maximal effect.
SMILES,Potency,outcome,cell number change [%],"lipid storage change, negative = inhibition"
COc1ccc(OC)c(S(=O)(=O)NNC(=S)Nc2ccc3c(c2)OCO3)c1,,inactive,5.94,
CCOc1ccc(S(=O)(=O)N2CCC(C(=O)N3CCN(c4ccccc4)CC3)CC2)cc1,,inactive,-5.41,
N#Cc1ccc(/C=N/NC(=O)c2cc(-c3cccs3)nc3ccccc23)cc1,,,12.5,21.4% (inactive)
C=CCOc1c(CNC2CCCC2)cc(Cl)cc1OC,,,36.7,5.16% (inactive)
NS(=O)(=O)c1ccc(CCNC(=O)c2ccc3c(c2)OCO3)cc1,23.1 µM (active),,21.4,
CCOC(=O)c1cc(=O)c2c([N+](=O)[O-])ccc(OC)c2o1,,,-14.1,-7.08% (inactive)
CSc1ccc(S(=O)(=O)NC2CC2)cc1,,,1.23,15.4% (inactive)
CCC(Sc1nc(N)cc(N)n1)C(=O)O (centres undefined),20.6 µM (active),,-9.76,
CC(=O)c1cccc(NC(=O)NC2CCCc3ccccc32)c1 (centres undefined),,,-3.38,-3.84% (inactive)
CCOC(=O)c1ccc(NC(=O)Cn2nnc(-c3ccc(F)cc3)n2)cc1,,,-3.44,-18.5% (inactive)
Cc1ccc(NC(=O)NCc2cccn2C)cc1C,,inactive,7.96,
CS(=O)(=O)c1ccccc1-c1nnc(NC(=O)c2ccc(S(=O)(=O)N3CCCC3)cc2)o1,,inactive [at 0.0737 µM],,
COc1cnc(-c2ccccc2)nc1Oc1ccccc1C,5.17 µM (active),,-26.8,
O=S(=O)(/N=C(/c1ccc(F)cc1)N1CCCCC1)c1ccc(Cl)cc1,,,-6.48,1.25% (inactive)
O=C(NCc1cccnc1)Nc1cccc([N+](=O)[O-])c1,,inactive,6.23,
Cc1ccc(-c2nnnn2C2C/C(=N\NC(N)=S)C3OCC2O3)cc1 (centres undefined),,,-15.7,-15.2% (inactive)
Cc1ccc(N2C(=O)C(Cl)=C(N3CCOCC3)C2=O)c(C)c1,,,-6.56,8.98% (inactive)
COC(=O)c1c(NC(=O)c2cccnc2Cl)sc(C(=O)N(C)C)c1C,,,7.02,20.4% (inactive)
COc1ccc(OC)c(CNc2ncc(-c3ccc(F)cc3)n2C)c1,32.6 µM (active),,-16.1,
NC(=O)/C=C\c1cn(-c2ccccc2)nc1-c1ccc2c(c1)OCCO2,,,13.6,33.5% (inactive)
COCCCNC(=O)Cc1c(C)c2cc3c(cc2oc1=O)OC(C)(C)CC3,,,-2.78,-14.7% (inactive)
CCN1C(=O)[C@H]2[C@@H](c3ccc(SC4CCCCC4)cc3)N[C@@](CC(C)C)(C(=O)OC)[C@H]2C1=O,8.2 µM (active),,,
CCCCCCCC(=O)NN1CCOCC1,,inactive,12.9,
COc1ccc2c(c1OC)C(=O)N1C2SC[C@H]1C(=O)NC1CC1 (some centres undefined),,,-0.291,-17.9% (inactive)

SMILES,Potency,outcome,cell number change [%],"lipid storage change, negative = inhibition"
Nc1nc(N2CCN(C(=O)c3ccco3)CC2)nc2ccccc12,,,7.42,3.78% (inactive)
Nc1oc2ccccc2c(=O)c1-c1ccc2c(c1)OCO2,,,5.77,6.55% (inactive)
O=C(NCC1CCCO1)c1ccc(NC(=O)c2ccc([N+](=O)[O-])cc2)cc1 (centres undefined),,,13.2,5.72% (inactive)
CC(CNC(=O)CN1C(=O)c2cccnc2Oc2ccc(Cl)cc21)c1ccccc1 (centres undefined),20.6 µM (active),,-20.3,
CC1(c2ccccc2)CC(c2ccccc2)=Nc2ccccc2N1 (centres undefined),,inactive,1.92,
Cc1ccnc2nc(C(=O)OCC(=O)N(CC(C)C)C3CCS(=O)(=O)C3)nn12 (centres undefined),,,2.08,9.53% (inactive)
CCOC(=O)C(=CNc1ccc(S(N)(=O)=O)cc1)C(=O)OCC,,,-11.4,-10.1% (inactive)
COc1ccc(CCNC(=O)C2CCC(=O)N2Cc2ccccc2Cl)cc1OC (centres undefined),,inactive,-14.8,
Cc1cc(N2CCN(S(=O)(=O)Cc3ccccc3)CC2)n2ncnc2n1,,inactive,,
O=C(Nc1cccc2ccccc12)c1cccc(F)c1,,,-3.54,18.6% (inactive)
CCN1CCN(c2ccc(S(=O)(=O)N3CCCCC3)cc2NC(=O)c2ccc(F)cc2)CC1,,,,16% (inactive)
CC(=O)NNC(=O)c1[nH]c2ccc(Cl)cc2c1-c1ccccc1,,,19.7,24.7% (inactive)
Cc1ccc2nc(SCC(=O)N3CCOCC3)[nH]c2c1,,,-6.28,-4.97% (inactive)
O=c1[nH]c(N2CCCCCC2)nc2ncn(Cc3ccccc3)c12,,inactive,7.21,
C=CCn1cccc(C(=O)Nc2ccc(C)cc2)c1=O,,,10.2,15.4% (inactive)
N#Cc1ccccc1COC(=O)c1cc(=O)c2ccccc2o1,,,7.26,-3.23% (inactive)
CCOc1ncccc1C(=O)OCC(=O)N1CC(=O)Nc2ccccc21,,inactive,,
Cc1ccc(-n2nc3c(=O)n(CC(=O)NCCCc4ccccc4)nc(C)c3c2C)cc1,18.4 µM (active),,21,
Nc1c(-c2ccc3c(c2)OCCO3)oc2ccccc2c1=O,1.84 µM (active),,-8.11,
O=[N+]([O-])c1cc(C(F)(F)F)ccc1NCCCCNS(=O)(=O)c1ccc(Cl)cc1,25.9 µM (active),,-16.8,
O=C(NNC(=O)c1cnccc1C(F)(F)F)c1ccccc1,,,8.28,12.6% (inactive)
Cc1cccc(OCC(=O)Nc2ccc(S(=O)(=O)Nc3cc(C)nc(C)n3)cc2)c1,,inactive,13.6,
C=CCN(C(=O)c1csnn1)C(C(=O)NC1CCCCC1)c1ccccc1F (centres undefined),13 µM (active),,2.14,

# — PubChem BioAssay AID2685 (National Center for Advancing Translational Sciences (NCATS), 2010)
